This is a sample that favours compounds with a hit; in the whole collection about 6.4% have one here.
KinaseGlo FLuc = counter-screen: inhibitors of Kinase-Glo firefly luciferase; AID 1379; actives 0.28% (n = 200,000); Kinase-Glo luciferase, ATP luminescence, 8 min; Potency, µM (series often up to 38.3 µM), for the others: top-dose activity change, negative = inhibition, hits mostly inhibitors; Q27757; further: nearly all actives have a fitted effect of over 60% in size
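Inhibition of Kinase-Glo luciferase light generation was assessed at 10 uM ATP in pH 7.2 imidazole buffer, with luminescence measured after eight minutes at ambient temperature.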
RORgamma inh = ROR gamma (mouse) transcription inhibition; Drosophila S2 Gal4-RORgamma UAS-luciferase reporter, 20 h; Potency, µM (titrated, usually from 53.6 µM), for inactives: top-dose activity change, negative = inhibition, most hits filed as inhibitors; P51450; actives 5.4% (n = 310,000); further: nearly all actives have a fitted effect of over 60% in size
Target sequence (P51450 whole entry, looked up, the tested form may be a part): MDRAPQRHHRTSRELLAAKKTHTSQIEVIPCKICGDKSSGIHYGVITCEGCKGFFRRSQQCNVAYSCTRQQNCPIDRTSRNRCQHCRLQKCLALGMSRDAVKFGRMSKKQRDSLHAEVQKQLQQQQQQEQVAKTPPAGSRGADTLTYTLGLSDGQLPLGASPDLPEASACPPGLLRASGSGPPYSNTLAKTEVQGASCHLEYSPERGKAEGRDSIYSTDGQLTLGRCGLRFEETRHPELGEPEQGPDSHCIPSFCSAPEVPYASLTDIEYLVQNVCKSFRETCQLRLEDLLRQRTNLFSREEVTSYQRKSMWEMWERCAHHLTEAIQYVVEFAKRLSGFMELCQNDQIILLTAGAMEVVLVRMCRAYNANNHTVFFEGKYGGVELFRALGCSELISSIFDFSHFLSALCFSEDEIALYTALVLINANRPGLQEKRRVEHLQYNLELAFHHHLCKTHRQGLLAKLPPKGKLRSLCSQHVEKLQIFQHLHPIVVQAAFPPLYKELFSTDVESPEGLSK
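Using a luciferase readout, inhibitors were identified by reduced reporter activity in Drosophila cells coexpressing a copper-inducible Gal4–ROR gamma fusion and UAS-driven Photinus luciferase, incubated 20 hr after 700 uM copper sulfate.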
Gal4-VP16 FLuc = Gal4-VP16 reporter inhibition counter-screen; Drosophila S2 Gal4-VP16 UAS-luciferase, luminescence, 20 h; Potency, µM (highest dose often 53.6 µM), for inactives: top-dose activity, negative = inhibition, actives largely listed as inhibitors; actives 3.5% (n = 310,000); AID 2546;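 further: Gal4-VP16 expression switched on by copper sulfate through the metallothionein promoter; nearly all actives have a fitted effect of over 50% in size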
* = called active by the depositor; [ ] = dose if it differs, or a comment. The call rests on the fitted dose curve; in most records, active means well fitted curve in the direction sought with a large enough effect; inconclusive means small, poorly fitted or top-dose-only effect, or another doubt; inactive means no such curve, though single readings can be large; an effect the other way counts as inactive or inconclusive. On the % scale 0 is the no-effect control and ±100 the full control effect; potency means the concentration at half of the fitted maximal effect.

Cc1cccc(N2CCN(C(=O)Cn3nc(C)n4cccc4c3=O)CC2C)c1 (configuration not stated) was read as RORgamma inh -14% and Gal4-VP16 FLuc 1%.
Cc1ccc(-c2nnc(N3CCCCC3)c3ccccc23)cc1S(=O)(=O)N(C)C was read as KinaseGlo FLuc 3%, RORgamma inh 6% and Gal4-VP16 FLuc 18µM*.
`Cc1cccc(C2NC(c3cccc(C)c3)C([N+](=O)[O-])C(C)(C)C2[N+](=O)[O-])c1` (configuration not stated) gave KinaseGlo FLuc -1%, RORgamma inh 3% and Gal4-VP16 FLuc -3%.
CCCCNc1nc(C#N)nc(Nc2ccccc2)n1 was read as Gal4-VP16 FLuc -21%.
Screening CN(C)c1ccc(C(=O)N/N=C/c2ccccn2)cc1 returned RORgamma inh 13µM* and Gal4-VP16 FLuc inconclusive.
For O=C1C=CC2=C3c4cc(O)c(O)cc4C[C@@]3(O)COC2=C1 the results were KinaseGlo FLuc -2%, RORgamma inh -45% and Gal4-VP16 FLuc -5%.
`CCc1ccc(OCc2n[nH]c(=S)n2Cc2ccccc2)cc1` gave KinaseGlo FLuc -5%, RORgamma inh -2% and Gal4-VP16 FLuc -2%.
COC(=O)[C@@]1(Cc2ccc(F)cc2)[C@@H]2C(=CC(=O)[C@H]2CC(=O)C(=O)N2CCCC2)CN1C(=O)c1ccccc1 was read as KinaseGlo FLuc -3%, RORgamma inh 14µM* and Gal4-VP16 FLuc inconclusive.
Screening O=C=Nc1ccc(Cc2ccc(N=C=O)cc2)cc1 returned RORgamma inh 9% and Gal4-VP16 FLuc -7%.
Screening CC1CN(S(=O)(=O)c2cccc3cnccc23)CCN1 (configuration not stated) returned KinaseGlo FLuc 0%.
CCn1c(SCC(=O)NNC(=S)Nc2ccc(C)cc2)nnc1-c1ccc(Cl)cc1 was read as KinaseGlo FLuc 1%, RORgamma inh 3.5µM* and Gal4-VP16 FLuc 1.4µM*.
`COc1ccc(CCN(C)C2CCCN(C(=O)c3sccc3C)C2)cc1OC` (configuration not stated) gave RORgamma inh -12% and Gal4-VP16 FLuc -8%.
For S=C(NCc1cccnc1)Nc1ccc2c(c1)OCO2 the results were RORgamma inh -12% and Gal4-VP16 FLuc 1%.
CC(=O)NC1=NN(C(C)=O)C(c2ccc(F)cc2)S1 (configuration not stated) was read as KinaseGlo FLuc 2%, RORgamma inh 13% and Gal4-VP16 FLuc 27%.
`CC1CC[C@@]2(C(=O)O)CC[C@]3(C)C(=CCC4[C@@]5(C)CCC(O)C(C)(C)C5CC[C@@]43C)C2C1C` (some centres not stated) gave KinaseGlo FLuc 0%.
For Cc1ccnc(NC(=O)c2ccc3c(c2)OCO3)c1 the results were KinaseGlo FLuc 13µM*, RORgamma inh 13µM* and Gal4-VP16 FLuc inconclusive.
O=C(Nc1oc2ccccc2c(=O)c1-c1ccc(Br)cc1)c1ccco1 was read as RORgamma inh 3% and Gal4-VP16 FLuc 6%.
For CSc1cnn(-c2ccccc2)c(=O)c1SC the results were KinaseGlo FLuc 0%, RORgamma inh -107% and Gal4-VP16 FLuc -23%.
For COc1ccc(-c2cn3cc(Cl)ccc3n2)cc1OC the results were KinaseGlo FLuc 0%, RORgamma inh 19% and Gal4-VP16 FLuc -3%.
CN=CC1=C(O)CC(C)(C)CC1=O was read as KinaseGlo FLuc 5%, RORgamma inh -20% and Gal4-VP16 FLuc -14%.
Screening CCOC(=O)c1c(C)[nH]sc1=S returned KinaseGlo FLuc 5%, RORgamma inh 6.3µM* and Gal4-VP16 FLuc inconclusive.
CNC(=S)NCCc1ccccc1 was read as RORgamma inh -32% and Gal4-VP16 FLuc 14%.
For CCC(CO)[n+]1c(C)cc(/C=C2\Sc3ccccc3N2Cc2ccccc2)cc1C (configuration not stated) the results were KinaseGlo FLuc 0%, RORgamma inh inconclusive and Gal4-VP16 FLuc 7.1µM*.
Screening Cc1ccc(OCCNC(=O)c2cncc(Br)c2)cc1C returned KinaseGlo FLuc -3%, RORgamma inh 19% and Gal4-VP16 FLuc -2%.
For CC(=O)Oc1ccc2ccccc2c1C(NC(=O)C(C)C)c1cccc([N+](=O)[O-])c1 (configuration not stated) the results were KinaseGlo FLuc -4%, RORgamma inh 4% and Gal4-VP16 FLuc -15%.
Screening CN(C(=O)CSc1nnc(-c2ccccc2)o1)c1c(N)n(Cc2ccccc2)c(=O)[nH]c1=O returned KinaseGlo FLuc 1%, RORgamma inh -11% and Gal4-VP16 FLuc -12%.
For CC(=O)N1CCN(C(=S)NC(=O)c2ccc(S(=O)(=O)N3CCOCC3)cc2)CC1 the results were KinaseGlo FLuc -1%, RORgamma inh 23% and Gal4-VP16 FLuc -4%.
`CN(C)NC(=S)NC(=O)C12CC3CC(CC(C3)C1)C2` gave KinaseGlo FLuc 5%, RORgamma inh 1µM* and Gal4-VP16 FLuc 2.8µM*.
